SMILES strings stand for the structures. Results with a measured potency or affinity are listed apart. Calls of active or inactive are those of the source. How the calls were made is not given here.

Chain of Peroxisome proliferator-activated receptor gamma (Homo sapiens) (P37231 whole entry, looked up): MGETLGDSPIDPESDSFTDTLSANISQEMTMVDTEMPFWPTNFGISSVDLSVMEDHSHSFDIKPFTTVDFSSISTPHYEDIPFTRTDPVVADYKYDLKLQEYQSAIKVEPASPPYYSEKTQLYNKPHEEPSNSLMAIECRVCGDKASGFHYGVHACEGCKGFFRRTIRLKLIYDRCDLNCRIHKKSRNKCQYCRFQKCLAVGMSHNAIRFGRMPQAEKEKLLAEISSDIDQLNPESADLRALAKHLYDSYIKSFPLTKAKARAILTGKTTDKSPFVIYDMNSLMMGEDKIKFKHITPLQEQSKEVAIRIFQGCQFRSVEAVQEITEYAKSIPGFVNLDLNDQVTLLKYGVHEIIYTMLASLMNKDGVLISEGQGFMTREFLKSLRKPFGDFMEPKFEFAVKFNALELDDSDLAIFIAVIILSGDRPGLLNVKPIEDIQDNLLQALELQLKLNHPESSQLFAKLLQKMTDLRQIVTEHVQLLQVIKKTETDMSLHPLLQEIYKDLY

The assay concerns the target Peroxisome proliferator-activated receptor gamma (Homo sapiens) (UniProt P37231). The assay can be described thus: PPARg transcriptional activation, reporter cells – cell-based, luminescence, assay provider, dose response (AID 504447). Particulars: luciferase luminescence, partial agonism; series mostly up to 5 µM.
Consider `CCOc1cccc(/C(O)=C2/C(=O)C(=O)N(CCN3CCOCC3)C2c2ccncc2)c1` (stereo not drawn), for which the compound was called inactive.

As for `Cc1ccc2nc(N3C(=O)C(O)=C(C(=O)c4ccco4)C3c3ccc(O)cc3)sc2c1` (stereo not drawn), the result was inactive. To `O=C(O)CCN1C(=O)/C(=C/c2ccc(C(F)(F)F)cc2C(F)(F)F)SC1=S` belongs “inactive”.

In the case of `CCOc1cc(N2CCOCC2)c(OCC)cc1NC(=O)c1ccc2ccccc2n1`, the compound was called inactive.

Regarding `O=C(c1cccc(N2C(=O)C3C4C=CC(C4)C3C2=O)c1)N1CCN(c2ccccc2Cl)CC1` (stereo not drawn), the compound was called inactive. To `O=C(NC(Cc1ccccc1)C(=O)N1CCN(c2ccccc2O)CC1)c1ccccc1` (stereo not drawn) belongs “inactive”; to `Cc1cc(N2C(=O)C(O)=C(C(=O)c3cccs3)C2c2cccc(Br)c2)no1` (stereo not drawn), “inactive”. In the case of `Cc1cccc(NC(=O)CN2C(=O)/C(=C3\SC(=S)N(CC4CCCO4)C3=O)c3ccccc32)c1` (stereo not drawn) it was “inactive”; in that of `O=C(CSc1nnc(Cc2cc(=O)[nH]c(=O)[nH]2)n1-c1ccc(Cl)cc1)N1CCc2ccccc21`, “inactive”; in that of `Cc1ccc(-c2nnc(Nc3ccc(O)cc3)c3ccccc23)cc1S(=O)(=O)NCCO`, “inactive”. To `COc1ccc(O)c(C(=O)c2cc(C#N)c(=O)n(-c3ccc(Cl)cc3)c2)c1` belongs “inactive”; to `CN(CCNC(=O)C1CCCN(c2ncnc3c2nc2n3CCCCC2)C1)Cc1ccccc1` (stereo not drawn), “inactive”. For the compound `Cc1ccc2nc(N3C(=O)C(O)=C(C(=O)c4ccco4)C3c3cccc(O)c3)sc2c1` (stereo not drawn), the compound was classed as inactive.

As for `COc1ccc(-c2cc(C(=O)NC(C)c3ccccn3)c3ccccc3n2)cc1OC` (stereo not drawn), the outcome was inactive. `COc1ccc(CNC(=O)Cn2c(=O)n(CCC(=O)N3CCCCC3)c(=O)c3sccc32)cc1`: the compound was classed as inactive. As to `CCOc1ccc(CN2CCN(Cc3cccc4nonc34)CC2CCO)cc1` (stereo not drawn), the call was inactive. In the case of `Cc1ccccc1NC(=O)CC1C(=O)Nc2ccccc2N1CC(=O)N(C)C1CCS(=O)(=O)C1` (stereo not drawn), the compound was called inactive.

Turning to `Cc1ccc2[nH]c(=O)c(CN(Cc3cccs3)Cc3nnnn3CC3CCCO3)cc2c1` (stereo not drawn), the call was inactive. To `COc1ccc(C=NNS(=O)(=O)c2ccc(F)cc2)cc1COc1cc(F)ccc1[N+](=O)[O-]` belongs “inactive”; to `O=C(O)CCN1C(=O)/C(=C/c2ccccc2)SC1=S`, “inactive”; to `S=C(NCCc1ccccc1)N1CCn2cccc2C1c1ccncc1` (stereo not drawn), “inactive”. In the case of `CCC(=O)c1ccc(OCC(=O)OC(C)C(=O)Nc2c(C)n(C)n(-c3ccccc3)c2=O)cc1` (stereo not drawn) it was “inactive”; in that of `O=C(c1nc2ccccn2c1CN1CCCC(O)C1)N1CCN(C2CCCCC2)CC1` (stereo not drawn), “inactive”.

These data come from PubChem BioAssay AID504447 (The Scripps Research Institute Molecular Screening Center, 2011).
